A short description of assay [1]: optical density shifts of acrAB sulA E. coli – strain DRC41, OD650, 48 h, E. coli filamentation inducer project, primary screen (AID 1152).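 Further: E. coli MC1000 strain DRC41 lacking acrAB efflux pump and sulA.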 Conditions: higher = more signal, called active from +8 up or from −8 down.
Assay [2] in a line: probe aLefty1 binding on compound microarray – biochemical, small-molecule microarray, 635/667 nm fluorescence, primary screen (AID 1153).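 Further: score merges spot fluorescence with signal-to-noise ratio from the scanned slide images.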 Conditions: higher = more signal.
Assay [3] can be described thus: plasmodial surface anion channel blockers, osmotic lysis – cell-based, P. falciparum Indochina, OD700, 1 h, primary screen (AID 1154). Conditions: P. falciparum Indochina infected RBC osmotic lysis, higher = more signal, called active from +8 up or from −8 down.
Assay [4] can be described thus: plasmodial surface anion channel blockers, osmotic lysis – cell-based, P. falciparum Indochina, OD700, 2 h, primary screen (AID 1155).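 Further: lysis reports solute entry through the parasite surface anion channel PSAC.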 Conditions: P. falciparum Indochina infected erythrocytes, higher = more signal, called active from +8 up or from −8 down.
Assay [5] is described as follows: changes in parasitized red cell lysis, either direction – P. falciparum Indochina, OD700, 3 h, PSAC antagonist project, primary screen (AID 1156). Conditions: P. falciparum-infected erythrocytes, osmotic lysis, higher = more signal, called active from +8 up or from −8 down.
Assay [6] in a line: plasmodial surface anion channel blockers, osmotic lysis – cell-based, P. falciparum Indochina, OD700, 18 h, primary screen (AID 1157). Conditions: P. falciparum Indochina infected erythrocytes, osmotic lysis OD700, 18 h; higher = more signal, called active from +8 up or from −8 down.
A short description of assay [7]: S6 kinase pathway phospho-S6 level changes – cell-based, A549, cytoblot, luminescence, serum-stimulated, primary screen (AID 1158).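 Further: serum-stimulated A549 lung adenocarcinoma cells; signal is phosphorylated S6 detected by cytoblot immunostaining with HRP secondary.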 Conditions: 5 h, higher = more signal.
For assay [8], the target named is NADPH oxidase 2 (Homo sapiens) (UniProt P04839). Briefly: compounds shifting NOX2 Amplex Red fluorescence – cell-based, HEK293-NOX2, PMA-stimulated, NOX inhibitor project, primary screen (AID 1159). Further: test concentration not given here. Conditions: 45 min, higher = more signal, called active from +8 up or from −8 down.
NADPH oxidase 2 (Homo sapiens), sequence (P04839 whole entry, looked up): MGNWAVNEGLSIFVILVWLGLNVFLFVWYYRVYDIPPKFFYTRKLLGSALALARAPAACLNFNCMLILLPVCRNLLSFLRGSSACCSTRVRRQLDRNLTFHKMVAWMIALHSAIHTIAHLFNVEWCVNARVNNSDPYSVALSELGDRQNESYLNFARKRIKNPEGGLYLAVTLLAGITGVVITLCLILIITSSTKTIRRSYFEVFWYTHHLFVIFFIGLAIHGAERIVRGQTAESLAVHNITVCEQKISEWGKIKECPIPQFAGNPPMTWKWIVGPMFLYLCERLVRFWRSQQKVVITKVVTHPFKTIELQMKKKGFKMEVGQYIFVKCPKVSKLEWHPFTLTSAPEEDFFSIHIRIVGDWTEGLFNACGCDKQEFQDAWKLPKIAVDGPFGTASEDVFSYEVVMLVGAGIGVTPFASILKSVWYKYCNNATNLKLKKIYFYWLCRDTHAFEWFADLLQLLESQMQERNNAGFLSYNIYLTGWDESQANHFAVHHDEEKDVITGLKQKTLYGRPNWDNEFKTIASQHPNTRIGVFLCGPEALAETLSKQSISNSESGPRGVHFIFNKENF
The target of assay [9] is NADPH oxidase 4 (Homo sapiens) (UniProt Q9NPH5). Briefly: compounds shifting NOX4 Amplex Red fluorescence – cell-based, HEK293-NOX4, tetracycline-induced, NOX inhibitor project, primary screen (AID 1160). Conditions: HEK293-NOX4, Amplex Red H2O2 fluorescence, 45 min; higher = more signal, called active from +8 up or from −8 down.
NADPH oxidase 4 (Homo sapiens), sequence (Q9NPH5 whole entry, looked up): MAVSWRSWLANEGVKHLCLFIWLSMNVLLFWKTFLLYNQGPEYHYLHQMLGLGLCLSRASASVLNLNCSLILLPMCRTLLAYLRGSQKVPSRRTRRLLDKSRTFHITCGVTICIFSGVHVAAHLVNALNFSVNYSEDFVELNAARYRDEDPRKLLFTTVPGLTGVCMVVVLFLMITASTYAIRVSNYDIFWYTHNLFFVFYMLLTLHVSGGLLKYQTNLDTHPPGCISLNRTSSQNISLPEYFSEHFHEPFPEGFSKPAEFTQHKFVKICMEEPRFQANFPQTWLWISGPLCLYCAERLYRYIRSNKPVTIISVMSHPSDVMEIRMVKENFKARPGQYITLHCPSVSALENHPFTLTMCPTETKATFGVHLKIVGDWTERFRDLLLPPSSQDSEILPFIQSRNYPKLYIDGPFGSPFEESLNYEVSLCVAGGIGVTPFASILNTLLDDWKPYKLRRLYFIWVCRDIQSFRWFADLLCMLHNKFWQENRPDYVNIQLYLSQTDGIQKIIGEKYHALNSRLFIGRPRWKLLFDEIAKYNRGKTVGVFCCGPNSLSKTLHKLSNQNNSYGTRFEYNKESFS
Assay [10] has as its target NADPH oxidase 5 (Homo sapiens) (UniProt Q96PH1). Briefly: compounds shifting NOX5 Amplex Red fluorescence – cell-based, HEK293-NOX5, NOX inhibitor project, primary screen (AID 1161). Conditions: HEK293-NOX5, ionomycin, 45 min, higher = more signal.
The nature of assay [11]: compound effects on lung adenocarcinoma cell viability – A549, calcein-AM fluorescence, 48 h, basal, profiling panel (AID 1162). Further: test concentration not given here. Conditions: higher = more signal.
The nature of assay [12]: compound effects on differentiated 3T3-L1 adipocyte viability – cell-based, 3T3-L1 adipocytes, calcein-AM fluorescence, 48 h, basal, profiling panel (AID 1163). Further: test concentration not given here. Conditions: 3T3-L1 adipocytes viability, higher = more signal.
Assay [13] can be described thus: compound effects on hepatocellular carcinoma cell viability – HepG2, calcein-AM fluorescence, 48 h, basal, profiling panel (AID 1164). Further: test concentration not given here. Conditions: higher = more signal.
A short description of assay [14]: compound effects on multiple myeloma cell viability – MM1S, calcein-AM fluorescence, 48 h, basal, profiling panel (AID 1165). Further: test concentration not given here. Conditions: higher = more signal.
Assay [15] can be described thus: calcein-AM signal in unstimulated myeloma cells – cell-based, calcein-AM fluorescence, 48 h, PK04 Diversity Set, profiling panel (AID 1166).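 Further: cells grown under basal conditions without added stimulus; test concentration not given here.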 Conditions: RPMI8226 myeloma viability, higher = more signal.
Assay [16] in a line: JC-1 mitochondrial signal, unstimulated HepG2 cells – cell-based, JC-1 fluorescence, 24 h, 100 nL compound, profiling panel (AID 1167). Further: test concentration not given here. Conditions: HepG2 mitochondrial potential, higher = more signal.
The nature of assay [17]: JC-1 mitochondrial signal, unstimulated adipocytes – cell-based, JC-1 fluorescence, 3T3-L1 adipocytes, 24 h, 100 nL compound, profiling panel (AID 1168). Further: test concentration not given here. Conditions: JC-1 mitochondrial fluorescence, higher = more signal, called active from +8 up or from −8 down.
Assay [18] can be described thus: JC-1 mitochondrial signal, unstimulated myeloma cells – cell-based, JC-1 fluorescence, RPMI8226, 24 h, 100 nL compound, profiling panel (AID 1169). Further: test concentration not given here. Conditions: JC-1 mitochondrial potential fluorescence, higher = more signal.
Assay [19] in a line: JC-1 mitochondrial signal, unstimulated MM1S myeloma – cell-based, JC-1 fluorescence, 24 h, 100 nL compound, profiling panel (AID 1170). Further: test concentration not given here. Conditions: MM1S mitochondrial potential, higher = more signal.
Assay [20] in a line: resazurin metabolic signal in A549 cells – cell-based, resazurin fluorescence, 24 h, PK04 Diversity Set, profiling panel (AID 1171). Further: test concentration not given here. Conditions: A549 viability, higher = more signal, called active from +8 up or from −8 down.

Calls of active or inactive are those of the source.

NADPH oxidase 5 (Homo sapiens), sequence (Q96PH1 whole entry, looked up): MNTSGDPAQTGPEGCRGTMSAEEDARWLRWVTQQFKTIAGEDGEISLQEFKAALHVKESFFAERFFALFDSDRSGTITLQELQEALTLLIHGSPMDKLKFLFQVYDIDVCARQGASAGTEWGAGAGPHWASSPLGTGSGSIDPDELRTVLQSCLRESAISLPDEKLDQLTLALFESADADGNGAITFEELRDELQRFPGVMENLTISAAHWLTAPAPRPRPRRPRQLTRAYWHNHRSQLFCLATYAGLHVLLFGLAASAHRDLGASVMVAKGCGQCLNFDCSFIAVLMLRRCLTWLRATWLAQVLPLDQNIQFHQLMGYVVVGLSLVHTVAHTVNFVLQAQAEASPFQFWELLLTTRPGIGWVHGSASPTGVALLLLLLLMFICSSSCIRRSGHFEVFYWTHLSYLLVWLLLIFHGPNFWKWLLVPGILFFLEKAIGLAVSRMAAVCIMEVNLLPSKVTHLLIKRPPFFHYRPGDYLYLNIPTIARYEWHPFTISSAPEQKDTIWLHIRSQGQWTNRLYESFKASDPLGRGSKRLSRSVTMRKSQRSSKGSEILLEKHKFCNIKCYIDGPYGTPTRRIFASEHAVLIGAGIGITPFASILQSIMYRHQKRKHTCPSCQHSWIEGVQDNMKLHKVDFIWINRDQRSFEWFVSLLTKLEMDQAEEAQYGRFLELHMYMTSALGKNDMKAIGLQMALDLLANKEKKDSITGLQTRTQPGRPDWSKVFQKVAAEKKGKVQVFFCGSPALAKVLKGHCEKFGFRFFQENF

As to `NCCCCCNC(=O)[C@H]1C[C@H]2C(=O)N3CCC[C@H]3C(=O)N2[C@H]1c1ccc(O)cc1`, the z-score in assay [1] was -0.607 (inactive); in assay [3], 0.888 (inactive); in [4], 0.0655 (inactive); in assay [5], -1.9 (inactive); in assay [6], 0.0061 (inactive); in assay [7], -0.604. Besides, the z-score is 0.0724 (inactive) in assay [8]; 0.719 (inactive) in assay [9]; -0.182 in assay [10]; -0.246 in assay [11]; 0.339 in assay [12]; -0.0476 in assay [13]. Moreover, the z-score in assay [14] was -1.11; in [15] it was -0.177; in assay [16] it was -0.0181; in assay [17] it was 0.0417 (inactive); in [18], -0.398; in assay [19], 0.286. Besides, the z-score in [20] was -0.166 (inactive). The molecule further had a composite z-score in assay [2] of 1.17.
On to `Cc1ccc([C@H]2C(C(=O)O)=CCN2S(=O)(=O)c2ccc(C)cc2)cc1`, for which the z-score in assay [1] was -0.813 (inactive); in assay [3] it was 1.48 (inactive); in [4], 0.495 (inactive); in assay [5] it was 0.164 (inactive); in assay [6] it was 0.291 (inactive); in assay [7] it was -0.579. For the same molecule, the z-score in assay [8] is 0.441 (inactive); in assay [9] it was -0.84 (inactive); in assay [10], -1.62; in assay [11], -0.261; in assay [12] it was -0.456; in [13] it was -0.577. For the same molecule, the z-score in assay [14] is -0.458; in assay [15] it was -0.922; in assay [16], -1.39; in assay [17], -0.521 (inactive); in [18], 0.284; in [19], -0.0534. The z-score in assay [20] was -0.29 (inactive). This molecule yielded a composite z-score in assay [2] of -0.0308.
For `CC(CO)N1C(=O)[C@@H]2C3C(=O)OCCC/C=C\[C@H]3OC23C=CCN(CCN2CCOCC2)C(=O)[C@@H]13` (stereo not given in full), the z-score is 0.253 (inactive) in assay [1]; 0.901 (inactive) in [3]; 0.0448 (inactive) in assay [4]; 1.7 (inactive) in [5]; 0.01 (inactive) in assay [6]; 0.0058 in [7]. Moreover, the z-score was 0.238 (inactive) in assay [8]; -0.398 (inactive) in assay [9]; 1.05 in [10]; -0.31 in [11]; -0.414 in assay [12]; 0.755 in assay [13]. The z-score in assay [14] was 1.92; in assay [15], 0.435; in assay [16], 0.559; in assay [17] it was -0.109 (inactive); in assay [18], 0.357; in assay [19] it was -1.07. In addition, the z-score in assay [20] was -0.7 (inactive). This molecule registered a composite z-score in assay [2] of -0.348.
As to `Cc1ccc(S[C@]2(C(=O)O)CC(=O)N(C(C)C)[C@@H]2c2ccc(CO)cc2)cc1`, the z-score is 1.99 (inactive) in [1]; 1.05 (inactive) in assay [3]; -0.354 (inactive) in assay [4]; -1.28 (inactive) in [5]; -0.951 (inactive) in [6]; 2.66 in assay [7]. Moreover, the z-score was 0.149 (inactive) in [8]; -0.716 (inactive) in assay [9]; -0.877 in assay [10]; 0.716 in assay [11]; 1.07 in [12]; 1.19 in assay [13]. Also, the z-score in assay [14] was 0.266; in [15] it was 0.535; in assay [16] it was 1.36; in assay [17], -0.285 (inactive); in [18], 0.00862; in assay [19], -0.317. In addition, the z-score in [20] was -0.831 (inactive). In assay [2], this molecule displayed a composite z-score of -0.668.
Consider `[N-]=[N+]=Nc1ccccc1C[C@@]1(C(=O)N2CCCCC2)N=C(c2ccc(OCCCO)cc2)O[C@@H]1c1ccccc1`, for which the z-score in assay [1] was 2.42 (inactive); in [3] it was 26.6 (active); in assay [4], 18.4 (active); in assay [5], 2.78 (inactive); in [6] it was 2.31 (inactive); in assay [7], 0.159. The z-score is -0.0547 (inactive) in [8]; 0.951 (inactive) in assay [9]; -1.31 in [10]; 0.93 in assay [11]; 0.699 in [12]; 1.02 in assay [13]. Further, the z-score in assay [14] is -2.38; in assay [15], -4.45; in assay [16], 0.819; in [17] it was 0.883 (inactive); in assay [18] it was -1.19; in [19] it was 0.992. The z-score in [20] is 1.41 (inactive). Besides, the composite z-score in assay [2] was determined as 0.0227.
In the case of `COC(=O)C(CC#Cc1ccc2c(c1)[C@]1(C(=O)N2)[C@H](c2ccccc2OCCO)N2[C@H](c3ccccc3)[C@H](c3ccccc3)OC(=O)[C@H]2[C@@H]1C(=O)O)C(=O)OC`, the z-score in assay [1] was 0.456 (inactive); in assay [3], 4.94 (inactive); in assay [4], 0.569 (inactive); in [5], -7.69 (inactive); in assay [6], -0.0236 (inactive); in [7], -0.13. Also, the z-score is 1.79 (inactive) in [8]; -0.0833 (inactive) in assay [9]; 0.036 in assay [10]; 1.45 in [11]; 0.0879 in [12]; 1.38 in assay [13]. The z-score in [14] was -2.37; in assay [15], -2.41; in assay [16] it was 1.11; in [17], -0.847 (inactive); in assay [18], -0.214; in [19], -0.197. Also, the z-score in [20] is 0.917 (inactive). This molecule returned a composite z-score in assay [2] of 0.169.
For `O=C1NC(=O)C2C1C=CC(C(O)C=Cc1ccc([N+](=O)[O-])cc1)N2Nc1ccc(Cl)cc1Cl` (stereo not given), the z-score in assay [1] was -2.11 (inactive); in assay [3], 10.1 (active); in assay [4], 2.46 (inactive); in assay [5], 2.09 (inactive); in assay [6], 1.66 (inactive); in assay [7], -1. The z-score is -0.82 (inactive) in assay [8]; -6 (inactive) in assay [9]; -1.45 in assay [10]; -0.352 in [11]; -0.122 in [12]; -0.3 in [13]. The z-score in assay [14] was -1.47; in assay [15], -1.4; in [16], -0.5; in [17], -0.726 (inactive); in [18] it was -1.02; in assay [19], -0.873. For the same molecule, the z-score in assay [20] was -0.428 (inactive). In addition, the composite z-score in assay [2] was determined as 0.501.
As for `CC(C)(C)OC(=O)CC[C@]1(C(=O)NCCN2CCOCC2)COC(c2ccc(OCCCO)cc2)=N1`, the z-score is 1.04 (inactive) in assay [1]; 18.7 (active) in [3]; 2.01 (inactive) in [4]; 0.0229 (inactive) in [5]; 0.791 (inactive) in assay [6]; -0.395 in [7]. The z-score is -2.08 (inactive) in assay [8]; 0.08 (inactive) in [9]; -0.137 in [10]; 0.263 in assay [11]; -0.555 in [12]; 0.854 in assay [13]. Also, the z-score in assay [14] is -0.61; in assay [15] it was 0.512; in assay [16], 0.0561; in assay [17], 0.588 (inactive); in assay [18], 0.212; in [19], -0.699. Besides, the z-score in assay [20] was 0.412 (inactive). In addition, in assay [2], the composite z-score is 0.319.

The values are drawn from PubChem BioAssay.
